# Screening results (PubChem)
# Sfp PPTase inh: Sfp phosphopantetheinyl transferase inhibition; Biochemical Sfp PPTase activity, qHTS; actives 3.5% (n = 310,000); Q9F4F7; AID 1490; Potency, µM, for inactives: largest response in the series, negative = inhibition, most hits filed as inhibitors;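 further: the enzyme is Sfp with the accession as filed and its product quenches rhodamine fluorescence; 0% = enzyme reaction without inhibitor and -100% = no enzyme wells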
#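 Compounds were incubated with enzyme (final 15 nM) for 15 min at room temperature before substrate addition started the reaction. Fluorescence at 525 nm excitation, 598 nm emission was recorded immediately and after 30 minutes.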
# HP1b binding inh: blocks HP1-beta chromodomain binding to methylated histone tails; P83916; Potency, µM (doses to about 114 µM), inactives show at the highest dose activity change, negative = inhibition, most hits filed as inhibitors; AlphaScreen HP1-beta / biotin-H3K9me3 peptide binding; AID 540317; actives 0.56% (n = 390,000); further: nearly all actives have a fitted effect of over 70% in size
#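 HP1-beta protein (50 nM final) preincubated 30 min at room temperature with biotinylated H3(1-18)K9me3 peptide (50 nM) in PBS pH 7.4, 0.01% Tween-20, then compound added for 30 min. AlphaScreen streptavidin donor/nickel chelate acceptor beads (10 ug/mL final), 30 min dark, luminescence read.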
# JMJD2A Tudor inh: blocks the human JMJD2A Tudor domain | AlphaScreen JMJD2A-Tudor / H3K4me3 peptide binding | O75164 | Potency, µM (titrated, usually from 114 µM), inactives show at the highest dose activity change, negative = inhibition, usual class: inhibitors | AID 504339 | actives 4.4% (n = 390,000); further: on the % scale 0 is the no-effect control and ±100 the full control effect; nearly all actives have a fitted effect of over 50% in size
# BAZ2B block: inhibitors of human BAZ2B bromodomain. Q9UIF8. AlphaScreen BAZ2B-H3K14Ac peptide displacement. Potency, µM (top dose mostly 114 µM), for the others: at the top dose activity change, negative = inhibition, most hits filed as inhibitors. actives 4.4% (n = 360,000); further: on the % scale 0 is the no-effect control and ±100 the full control effect; nearly all actives have a fitted effect of over 60% in size
#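 AlphaScreen luminescence quantifies BAZ2B engagement of H3K14Ac peptide; the protein and biotinylated peptide are both at 50 nM final, buffer PBS pH 7.4 with 0.01% Tween-20, all steps at room temperature.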
# L3MBTL1 block: L3MBTL1 (human) inhibition | AlphaScreen L3MBTL1–H3K9me1 peptide binding | actives 0.66% (n = 230,000) | Potency, µM (doses to about 57.1 µM), for inactives: at the highest dose activity, negative = inhibition, hits mostly inhibitors | AID 485360 | Q9Y468; further: on the % scale 0 is the no-effect control and ±100 the full control effect; nearly all actives have a fitted effect of over 60% in size
# Target sequence (Q9Y468 whole entry, looked up): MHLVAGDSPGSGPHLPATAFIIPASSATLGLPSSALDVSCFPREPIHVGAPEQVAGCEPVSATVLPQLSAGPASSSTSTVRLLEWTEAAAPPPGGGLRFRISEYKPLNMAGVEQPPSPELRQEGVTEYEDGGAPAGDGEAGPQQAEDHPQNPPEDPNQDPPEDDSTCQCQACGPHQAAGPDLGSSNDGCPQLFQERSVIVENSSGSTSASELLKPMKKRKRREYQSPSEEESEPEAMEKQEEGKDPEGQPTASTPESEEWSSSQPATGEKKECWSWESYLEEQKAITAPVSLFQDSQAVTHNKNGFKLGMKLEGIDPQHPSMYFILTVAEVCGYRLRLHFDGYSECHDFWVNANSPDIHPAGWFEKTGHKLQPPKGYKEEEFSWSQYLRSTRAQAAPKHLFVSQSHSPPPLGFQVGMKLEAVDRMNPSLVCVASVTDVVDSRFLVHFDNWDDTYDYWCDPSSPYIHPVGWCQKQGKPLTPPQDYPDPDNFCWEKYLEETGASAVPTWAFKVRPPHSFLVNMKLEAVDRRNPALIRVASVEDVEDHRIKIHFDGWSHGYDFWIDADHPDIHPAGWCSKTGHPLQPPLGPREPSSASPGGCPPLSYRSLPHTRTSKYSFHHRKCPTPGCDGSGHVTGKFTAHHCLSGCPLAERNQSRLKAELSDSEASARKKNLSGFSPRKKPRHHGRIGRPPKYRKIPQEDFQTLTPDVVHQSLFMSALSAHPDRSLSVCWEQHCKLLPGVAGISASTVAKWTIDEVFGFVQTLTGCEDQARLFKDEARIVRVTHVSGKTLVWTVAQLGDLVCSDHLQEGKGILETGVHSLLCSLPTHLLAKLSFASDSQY
#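 L3MBTL1 (50 nM) pre-complexed 30 min with biotinylated H3(1-15)K9me1 peptide (75 nM), then compounds added for 30 min at room temperature; AlphaScreen streptavidin donor/nickel chelate acceptor beads (10 ug/mL final) read after 30 min dark incubation.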
# G9a inh: inhibitors of human histone lysine methyltransferase G9a; Q96KQ7; G9a H3K9 monomethylation, AlphaScreen, 2 h; Potency, µM (highest dose often 102 µM), without a hit: at the top dose activity, negative = inhibition, usual class: inhibitors; actives 8.8% (n = 350,000); further: on the % scale 0 is the no-effect control and ±100 the full control effect; nearly all actives have a fitted effect of over 75% in size
#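 Quantitative HTS format: methyltransferase activity on a biotin-tagged H3K9 peptide is measured by AlphaScreen, using a rabbit anti-monomethyl-H3K9 antibody with streptavidin donor and anti-IgG acceptor beads. Final levels are 20 nM enzyme, 500 nM peptide, 20 uM SAM; 2 h RT.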
# The depositor's hits bear a star; ? = inconclusive; · = not tested or not shown; [ ] = another dose, or the depositor's remark. Sampled rows, rich in hits. Any-hit rate of the full collection: about 12%. The call rests on the fitted dose curve; in most records, active means well fitted curve in the direction sought with a large enough effect; inconclusive means small, poorly fitted or top-dose-only effect, or another doubt; inactive means no such curve, though single readings can be large; an effect the other way counts as inactive or inconclusive. Potency means the concentration at half of the fitted maximal effect.
SMILES,Sfp PPTase inh,HP1b binding inh,JMJD2A Tudor inh,BAZ2B block,L3MBTL1 block,G9a inh
COc1ccc(N/C=C\C(=O)c2ccc3ccccc3c2)cc1,12%,60%,-10%,-23%,-2%,?
Cc1cc(C)n(-c2ccc(C(=O)OCC(=O)Nc3ccc([N+](=O)[O-])cc3)cc2)n1,8%,20%,-21%,-28%,-9%,?
CNC(=O)C1CCCN(c2nnc(C)c3c(C)n(-c4ccccc4)nc23)C1 (stereo unspecified),·,22%,-6%,-4%,·,-7%[59 µM]
CCN(CC)C(=O)CN1C(=O)COCC1=O,10%,29%,-10%,5%,·,2%[12.7 µM]
CCN(CC)CCNC(=O)c1c(O)c2c([nH]c1=O)CCCC2,2%,22%,-19%,-6%,-3%,79µM*
O=[N+]([O-])c1nn(-c2ccc3c(c2)OCCO3)n(O)c1=NC1CCCCCC1,-18%,?,22µM*,14µM*,·,13µM*
CCCCCCCNC1=CC(=O)CC(c2ccco2)C1 (stereo unspecified),-5%,-19%,50µM*,?,?,?
CN(C)S(=O)(=O)c1ccc(C(=O)OCC(=O)NCc2ccco2)cc1,-4%,20%,-10%[11.4 µM],50µM*,?,50µM*
CCCCN(C)CCCNC(=O)CN1C(=O)COc2ccc(S(=O)(=O)N3CCC(C)CC3)cc21,·,40%,3%,3%,·,-7%[59 µM]
c1ccc(-c2csc(Nc3cccnc3)n2)nc1,?,29%,?,?,-5%[11.4 µM],?
Cn1c(NC(=O)c2ccccc2)cc(=O)n(C)c1=O,22%,24%,-2%,-3%,1%,-37%
Cc1ccccc1N(CC(=O)NCCc1ccccc1)C(=O)c1csnn1,16%,27%,0%,-11%,·,-5%
CCN(CC)C(=O)c1sc(N)c(C(=O)OC(C)C)c1C,-2%,-12%,-23%,6%,19%[11.4 µM],11µM*
COc1ccc(OC)c(NC(=O)CC2SC(=Nc3ccc(F)cc3)N(CCC3=CCCCC3)C2=O)c1 (stereo unspecified),6%,5%,-24%,?,-14%,50µM*
COc1ccc2oc(=O)c(C(=O)OCc3ccccc3)cc2c1,50µM*,2%,6%,-7%,·,28µM*
O=C1CC(Nc2ccccc2)C(=O)N1c1ccc(N2CCOCC2)cc1 (stereo unspecified),-5%,26%,-3%,-8%,4%,-5%[2.33 µM]
Cc1cc2cc(CN(CCN(C)C)C(=S)NCc3ccco3)c(=O)[nH]c2cc1C,-6%,-23%,?,71µM*,-23%,13%[12.7 µM]
O=C1c2ccccc2C(=O)c2c1cccc2N1CCOCC1,-8%,40µM*,35µM*,16µM*,?,·
O=C(Cn1ccc2cc(S(=O)(=O)N3CCCCCC3)ccc21)NCc1ccccc1Cl,·,15%,-12%,-11%,·,-22%[59 µM]
COc1ccc(NC(=S)Nc2ccccn2)cc1,-4%,38%,-8%,-33%,·,40µM*
CCOCCCn1c(=NC(=O)c2cccs2)c(C#N)cc2c(=O)n3cccc(C)c3nc21,-9%,24%,-20%,-7%,-10%,71µM*
CCCCn1c(-c2csc3c2CCC(C)C3)n[nH]c1=S (stereo unspecified),-28%,6%,-27%,-7%,-6%,24%[59 µM]
COc1ccc(-c2csc(N(CCCN(C)C)C(=O)c3ccc(C(C)(C)C)cc3)n2)cc1,2%,-13%,?,?,0%,?
COC(=O)c1ccc(C(=O)OC)c(NC(=O)N2c3ccccc3Sc3ccccc32)c1,-4%,4%,-11%,10%,-12%,8%[59 µM]
CCOC(=O)C1=C(O)/C(=C\c2ccc(OC)c(OC)c2)N=C1C,-6%,20%,-9%,-9%,1%,0%[2.33 µM]
Cc1cc(C)cc(OCC(=O)O/N=C(\N)c2ccccc2Cl)c1,-14%,218%,197%,196%,·,·
